According to PubChem BioAssay (Tox21):
Results filed as inconclusive are left out. The source made the active and inactive calls. Unless noted, calls follow the shape of the full dose curve.

Key:
[1] = Nuclear factor erythroid 2-related factor 2/antioxidant responsive element (Nrf2/ARE) small molecule agonists: qHTS cell viability counter screen in human keratinocytes (AID 1919968; active = well fitted curve in the direction sought with a large enough effect in the repeat runs; an effect the other way counts as inactive or inconclusive; also: nearly all actives have a fitted effect of over 55% in size; also: potency is read from the fitted curve at half-maximal effect)
Summary of the method: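 Fluorescence read-out from CellTiter-Fluor after 1 h at 37 C. Wells held HaCaT-derived ARE-luciferase reporter cells (1,500/well) treated 23 h with DMSO-dissolved compounds. Run in the same wells as the luciferase agonist read.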

[2] = Nuclear factor erythroid 2-related factor 2/antioxidant responsive element (Nrf2/ARE) small molecule agonists: luciferase reporter gene qHTS assay in human keratinocytes (AID 1919969); also: nearly all actives have a fitted effect of over 35% in size; also: potency is read from the fitted curve at half-maximal effect
[3] = target: Gonadotropin-releasing hormone receptor (Homo sapiens) (UniProt P30968); test: Human gonadotropin-releasing hormone receptor (GnRHR) small molecule agonists, calcium flux assay in GnRHR-HEK293 cells (AID 1920063); also: nearly all actives have a fitted effect of over 35% in size; also: potency is read from the fitted curve at half-maximal effect
Summary of the method: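 Calcium-dye fluorescence, Ex/Em=480/540, recorded every 1 sec over 3 min after compound addition to GnRHR-HEK293 cells. Cells had been seeded 18 hours earlier and dye-loaded for 1 hour at 37 C. Fifteen concentrations, triplicates.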

[4] = target: KiSS-1 receptor (Homo sapiens) (UniProt Q969F8); test: Human kisspeptin (KISS1R) small molecule agonists, calcium flux assay in KISS1R-HEK293 cells (AID 1920064; active = well fitted curve in the direction sought with a large enough effect in the repeat runs; an effect the other way counts as inactive or inconclusive)
Summary of the method: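 Calcium flux read-out: kinetic fluorescence at Ex/Em=480/540, 1 s intervals over 3 min, after pin-tool compound addition to dye-loaded KISS1R-HEK293 cells. Fifteen concentrations, triplicates.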

[5] = G protein-coupled receptor (GPCR) small molecule agonists, calcium flux assay: HEK293 wild type cell line counter screen (AID 1920065)
Summary of the method: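 Agonist mode; 18 h seeding at 37 C, 1 h dye load at 37 C; compounds pinned from DMSO, ATP as positive control; kinetic fluorescence 480/540 nm, 3 min, 1 s reads; 15 concentrations, triplicate.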

[6] = p53 small molecule agonists, cell-based qHTS assay with human liver microsomes (AID 1963577);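 also: p53 response element beta-lactamase reporter cells with liver microsomes plus NADPH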
Summary of the method: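 p53RE-bla cells; 5 h settle, 37 C/5% CO2; cpd + HLM 0.5 mg/mL + NADPH 0.5 mg/mL (final); 16 h 37 C; LiveBLAzer 2 h RT dark; fluorescence readout.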

[7] = p53 small molecule agonists, cell-based qHTS assay with rat liver microsomes (AID 1963578)
Summary of the method: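 Rat liver microsome activation: microsomes 0.5 mg/mL, NADPH 0.5 mg/mL final; p53RE-bla cells, 16 h 37 C; LiveBLAzer readout, 2 h RT dark.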

[8] = p53 small molecule agonists, cell-based qHTS assay: qHTS cell viability counter screen (AID 1963581); also: nearly all actives have a fitted effect of over 45% in size
Summary of the method: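 Cytotoxicity read-out: ATP-based luminescence (CellTiter-Glo, 30 min RT) measured in the same wells as the p53 reporter assay, HCT-116 p53RE-bla cells, 16 h compound exposure at 37 C.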

[9] = p53 small molecule agonists, cell-based qHTS assay (AID 1963582; active = well fitted activation curve with a large enough effect in the signal ratio in the repeat runs, not every such curve was filed as active; the % refers to the signal ratio)
Summary of the method: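 Fluorescence intensity read-out of a beta-lactamase reporter under a p53 response element. Cells were exposed to DMSO-dissolved compounds for 16 h at 37 C, then developed with FRET substrate for 2 h at RT.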

[10] = target: 5-hydroxytryptamine receptor 2A (Homo sapiens) (UniProt P28223); test: 5-hydroxytryptamine receptor 2A (HTR2A) small molecule antagonists, cell-based qHTS assay (AID 1963586); also: nearly all actives have a fitted effect of over 45% in size
Summary of the method: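 CHO cells stably expressing human HTR2A were plated for 18 h at 37 C, then loaded with calcium dye for 1 h. Compounds were preincubated 5 min at room temperature before DOI (4 nM solution) was added. Kinetic fluorescence was read for 3 min.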

[11] = target: 5-hydroxytryptamine receptor 2A (Homo sapiens) (UniProt P28223); test: 5-hydroxytryptamine receptor 2A (HTR2A) small molecule agonists, cell-based qHTS assay (AID 1963587); also: nearly all actives have a fitted effect of over 30% in size
Summary of the method: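 Kinetic calcium-flux fluorescence (2 min, 1 sec intervals) after compound addition in agonist mode. HTR2A-CHO cells were cultured 18 h, then dye-loaded 1 h at 37 C.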

[12] = target: Muscarinic acetylcholine receptor M1 (Homo sapiens) (UniProt P11229); test: Cholinergic receptor muscarinic 1 (CHRM1) small molecule antagonists, cell-based qHTS assay (AID 1963588); also: nearly all actives have a fitted effect of over 40% in size
Summary of the method: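 Compounds were tested at 15 concentrations in three independent runs. Dye-loaded CHRM1-CHO cells were exposed 5 min at room temperature before stimulation by acetylcholine added at 50nM. Intracellular calcium was read kinetically on FDSS for 3 min.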

[13] = target: Muscarinic acetylcholine receptor M1 (Homo sapiens) (UniProt P11229); test: Cholinergic receptor muscarinic 1 (CHRM1) small molecule agonists, cell-based qHTS assay (AID 1963589); also: nearly all actives have a fitted effect of over 35% in size
Summary of the method: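 Calcium flux read-out: kinetic fluorescence at 1 sec intervals after pin-tool compound addition to dye-loaded CHRM1-CHO cells (human M1). Agonist mode; 15 concentrations tested in triplicate independent runs.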

[14] = cAMP Responsive Elements (CRE) small molecule agonists, cell-based qHTS assay (AID 1963590)
Summary of the method: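 Beta-lactamase reporter readout: LiveBLAzer B/G FRET substrate, 2 h at room temperature, added after 3 h compound treatment of CRE-bla HEK 293T cells at 37 C/5% CO2.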

[15] = cAMP Responsive Elements (CRE) small molecule antagonists, cell-based qHTS assay (AID 1963591; active = well fitted inhibition curve with a large enough effect in the signal ratio in the repeat runs, not every such curve was filed as active; the % refers to the signal ratio)
Summary of the method: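 HEK293T CRE-bla; 18 h preincubation; compound pin-transfer; NKH477 0.25 uM final, 3 h, 37 C; LiveBLAzer FRET substrate 2 h RT.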

[16] = target: Beta-2 adrenergic receptor (Homo sapiens) (UniProt P07550); test: Adrenergic beta2 receptor (ADRB2) small molecule antagonists, cell-based qHTS assay (AID 1963592); also: series mostly up to about 92 µM; nearly all actives have a fitted effect of over 50% in size
Summary of the method: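 Assay format: CHO-ADRB2 cells, 18-20hr seeding at 37C/5% CO2, then compound plus 1nM isoproterenol agonist mix for 0.5hr RT. Homogeneous time-resolved fluorescence cAMP detection after 1hr, expressed as 665/615 nm ratio.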

[17] = target: D(2) dopamine receptor (Homo sapiens) (UniProt P14416); test: Dopamine D2 receptor (DRD2) small molecule agonists, cell-based qHTS assay (AID 1963594); also: nearly all actives have a fitted effect of over 35% in size
Summary of the method: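 cAMP accumulation in DRD2-HEK293 cells measured by HTRF after 1 h detection; compounds added 10 min before NKH477 (200nM […]) forskolin-analogue stimulation, 30 min at room temperature, with Ro20-1724 present at 0.1 mM final.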

[18] = target: D(2) dopamine receptor (Homo sapiens) (UniProt P14416); test: Dopamine D2 receptor (DRD2) small molecule antagonists, cell-based qHTS assay (AID 1963595; active = well fitted inhibition curve with a large enough effect in the signal ratio in the repeat runs, with a control signal flat; the % refers to the signal ratio)
Summary of the method: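 HTRF cAMP read-out at 665 and 620 nm emission (340 nm excitation). Antagonist mode: compounds were tested against 12 nM quinpirole in DRD2-HEK293 cells, with 200 nM NKH477 raising cAMP and 0.1 mM Ro20-1724 blocking its breakdown.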

[19] = p53 small molecule agonists, cell-based qHTS assay with rat liver microsomes: qHTS cell viability counter screen (AID 1963580); also: nearly all actives have a fitted effect of over 45% in size
Summary of the method: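 Rat liver microsome (0.5 mg/mL final) and NADPH (0.5 mg/mL final) co-incubation with compounds for 16 h at 37 C on HCT-116 p53RE-bla cells; cytotoxicity taken from intracellular ATP luminescence.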

[20] = target: Beta-2 adrenergic receptor (Homo sapiens) (UniProt P07550); test: Adrenergic beta2 receptor (ADRB2) small molecule agonists, cell-based qHTS assay (AID 1963593);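 also: CHO cells stably overexpressing human ADRB2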
Summary of the method: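 CHO cells stably over-expressing ADRB2 were plated overnight at 37C, then dosed with compounds plus a stimulation mix containing 100uM IBMX and 25uM Ro-20-1724 for 0.5hr at room temperature. cAMP was measured by HTRF competition, 1hr.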

Measured: Potency

Gonadotropin-releasing hormone receptor (Homo sapiens), sequence (P30968 whole entry, looked up): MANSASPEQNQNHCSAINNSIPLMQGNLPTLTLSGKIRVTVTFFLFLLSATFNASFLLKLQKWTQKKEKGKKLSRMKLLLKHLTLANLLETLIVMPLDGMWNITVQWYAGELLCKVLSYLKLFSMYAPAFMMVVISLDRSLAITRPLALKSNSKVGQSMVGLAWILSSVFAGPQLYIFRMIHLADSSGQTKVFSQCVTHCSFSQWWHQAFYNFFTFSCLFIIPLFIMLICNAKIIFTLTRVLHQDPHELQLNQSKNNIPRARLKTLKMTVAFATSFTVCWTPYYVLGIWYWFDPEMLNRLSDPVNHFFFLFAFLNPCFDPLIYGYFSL
Muscarinic acetylcholine receptor M1 (Homo sapiens), sequence (P11229 whole entry, looked up): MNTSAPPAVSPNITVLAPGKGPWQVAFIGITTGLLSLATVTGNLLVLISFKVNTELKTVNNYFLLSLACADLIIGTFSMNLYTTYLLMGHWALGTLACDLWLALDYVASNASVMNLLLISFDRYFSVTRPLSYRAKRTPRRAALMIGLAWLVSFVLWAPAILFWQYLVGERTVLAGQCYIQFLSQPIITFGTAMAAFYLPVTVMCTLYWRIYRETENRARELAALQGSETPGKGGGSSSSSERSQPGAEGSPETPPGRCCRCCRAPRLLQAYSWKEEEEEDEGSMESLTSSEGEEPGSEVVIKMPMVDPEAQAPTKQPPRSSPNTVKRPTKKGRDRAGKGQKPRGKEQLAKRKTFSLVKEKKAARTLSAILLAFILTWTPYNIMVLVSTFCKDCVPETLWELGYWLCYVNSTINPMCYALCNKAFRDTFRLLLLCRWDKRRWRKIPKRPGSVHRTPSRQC
D(2) dopamine receptor (Homo sapiens), sequence (P14416 whole entry, looked up): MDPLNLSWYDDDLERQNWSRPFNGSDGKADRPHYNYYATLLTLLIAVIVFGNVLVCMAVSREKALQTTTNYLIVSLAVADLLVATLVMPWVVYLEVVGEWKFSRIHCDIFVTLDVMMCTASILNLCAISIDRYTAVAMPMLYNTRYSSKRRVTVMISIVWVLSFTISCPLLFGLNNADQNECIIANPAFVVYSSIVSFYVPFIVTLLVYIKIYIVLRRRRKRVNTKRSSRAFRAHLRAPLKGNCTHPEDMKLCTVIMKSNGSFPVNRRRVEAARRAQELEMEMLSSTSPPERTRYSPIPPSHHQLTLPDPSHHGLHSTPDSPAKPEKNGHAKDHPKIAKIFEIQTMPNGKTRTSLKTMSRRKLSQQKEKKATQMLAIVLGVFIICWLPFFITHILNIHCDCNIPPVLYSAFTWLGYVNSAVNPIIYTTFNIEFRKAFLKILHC
Beta-2 adrenergic receptor (Homo sapiens), sequence (P07550 whole entry, looked up): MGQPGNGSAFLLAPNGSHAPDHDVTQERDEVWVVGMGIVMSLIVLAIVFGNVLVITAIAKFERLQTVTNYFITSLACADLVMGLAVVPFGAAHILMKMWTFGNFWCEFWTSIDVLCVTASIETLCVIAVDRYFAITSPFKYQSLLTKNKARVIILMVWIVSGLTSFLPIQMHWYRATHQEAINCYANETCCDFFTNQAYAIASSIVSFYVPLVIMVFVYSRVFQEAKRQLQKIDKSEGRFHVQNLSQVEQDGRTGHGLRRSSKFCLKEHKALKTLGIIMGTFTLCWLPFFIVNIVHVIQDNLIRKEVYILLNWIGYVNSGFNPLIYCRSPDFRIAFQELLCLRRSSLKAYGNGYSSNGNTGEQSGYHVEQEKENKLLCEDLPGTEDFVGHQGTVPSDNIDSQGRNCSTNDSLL
5-hydroxytryptamine receptor 2A (Homo sapiens), sequence (P28223 whole entry, looked up): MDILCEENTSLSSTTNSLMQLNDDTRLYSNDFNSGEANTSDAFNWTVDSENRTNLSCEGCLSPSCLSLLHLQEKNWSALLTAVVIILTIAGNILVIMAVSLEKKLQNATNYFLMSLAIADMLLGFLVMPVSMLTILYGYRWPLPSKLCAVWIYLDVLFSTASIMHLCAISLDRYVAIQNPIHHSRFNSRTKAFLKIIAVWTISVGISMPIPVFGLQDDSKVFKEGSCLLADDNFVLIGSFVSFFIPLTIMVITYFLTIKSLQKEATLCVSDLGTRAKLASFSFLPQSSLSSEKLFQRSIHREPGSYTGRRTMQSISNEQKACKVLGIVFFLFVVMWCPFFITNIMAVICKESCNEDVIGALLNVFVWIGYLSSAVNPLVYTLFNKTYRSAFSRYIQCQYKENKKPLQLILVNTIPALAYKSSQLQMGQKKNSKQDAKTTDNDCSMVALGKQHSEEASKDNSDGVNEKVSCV
KiSS-1 receptor (Homo sapiens), sequence (Q969F8 whole entry, looked up): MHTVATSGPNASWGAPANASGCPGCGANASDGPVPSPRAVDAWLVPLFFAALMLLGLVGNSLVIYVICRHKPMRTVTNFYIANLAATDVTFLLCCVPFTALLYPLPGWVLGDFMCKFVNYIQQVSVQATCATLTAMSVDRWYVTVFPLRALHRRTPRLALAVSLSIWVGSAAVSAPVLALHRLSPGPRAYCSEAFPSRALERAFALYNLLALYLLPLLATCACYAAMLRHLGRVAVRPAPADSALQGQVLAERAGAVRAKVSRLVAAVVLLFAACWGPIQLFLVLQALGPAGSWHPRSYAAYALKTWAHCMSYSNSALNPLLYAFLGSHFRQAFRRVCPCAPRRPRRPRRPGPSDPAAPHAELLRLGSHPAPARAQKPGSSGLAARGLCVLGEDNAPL

Nc1ccc(F)c([N+](=O)[O-])c1
not listed: [19] | [20]
inactive: all other assays above

CC(C)c1ccc2sc3ccccc3c(=O)c2c1
active: [2] 68.6 µM
not listed: [13] | [14] | [15] | [18] | [19] | [20]
inactive: all other assays above

CCCCCCCCOc1ccc(C(=O)O)cc1
active: [2] 60.4 µM
not listed: [8] | [9] | [10] | [14] | [17]
inactive: all other assays above

N[C@H]1CN(c2c(F)cc3c(=O)c(C(=O)O)cn(C4C[C@H]4F)c3c2Cl)CC12CC2 (stereo partly specified)
not listed: [8] | [14] | [15] | [16] | [20]
inactive: all other assays above

CC1=NN(c2ccc(C(=O)O)cc2)C(=O)C1
not listed: [10] | [16] | [17] | [19]
inactive: all other assays above

COc1cc(NS(=O)(=O)c2ccc(N)cc2)nc(OC)n1
not listed: [10] | [11] | [12] | [13] | [14] | [18] | [19] | [20]
inactive: all other assays above

CCCCCCCCCCCCCC[n+]1ccccc1
inactive: [2] | [4] | [5] | [6] | [7] | [16] | [17] | [18]
active: [1] 27.3 µM | [3] 34.7 µM

CN(C)CCOC1=Cc2ccccc2Sc2ccc(Cl)cc21
not listed: [8] | [9] | [10] | [16] | [18]
inactive: all other assays above

C1=CCCC1
not listed: [13] | [16] | [19] | [20]
inactive: all other assays above

CC(=O)c1ccc(Cl)c(Cl)c1Cl
not listed: [7] | [20]
inactive: all other assays above

CCCCCCCCCCCCCCCCCC(=O)OCCCCCCCCCCCCCC(C)C
not listed: [7] | [18] | [20]
inactive: all other assays above
